Assay results from PubChem BioAssay (NCI).
The panel holds about 83,000 compounds, 20% with a hit somewhere; the sample as a whole holds those more often.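 Cells were grown in 96-well plates and exposed to the test compound at a single concentration for 48 hours; results are reported as percent growth, with values below 10 considered active.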 Activity calls are given as the source filed them.

Experiments:
Assay in all cases: NCI-60 one-dose screen, 48 h (100 = growth as untreated, 0 = no growth, -100 = all killed)
Details in all cases: 10 µM unless noted
[1] = tested on: NCI-H23 lung
[2] = tested on: NCI-H226 lung
[3] = tested on: NCI-H322M lung
[4] = tested on: HOP-62 NSCLC
[5] = tested on: NCI-H460 lung
[6] = tested on: HOP-92 NSCLC
[7] = tested on: NCI-H522 lung
[8] = tested on: A549/ATCC NSCLC
[9] = tested on: 786-0 renal
[10] = tested on: COLO 205 colon

Measured: growth

CC1=C([Se]CC(OC(=O)[C@@H](CO)NC(=O)OC(C)(C)C)C(=O)NC(C)(C)C)C(=O)c2ccccc2C1=O (stereo not given in full)
active: [1] -74.5% | [2] -98.5% | [3] -73.1% | [4] -60.1% | [5] -61.7% | [6] -68.8% | [7] -92.8% | [8] -11.5% | [9] -100% | [10] -100%

O=c1[nH]c2ccccc2n1C1CCN(CCOc2ccccc2)CC1
active: [8] -22.6%
inactive: [1] 93% | [2] 78.9% | [3] 98.8% | [4] 96.7% | [5] 94% | [6] 37.1% | [7] 76.3% | [9] 100% | [10] 94.3%

O=C1/C(=C/c2ccc(F)cc2)C=C(c2ccccc2)N1CCc1ccccc1
active: [4] -3.68% | [6] 7.45%
inactive: [1] 70.8% | [2] 51.9% | [3] 65.6% | [5] 61.3% | [7] 42.9% | [8] 40.8% | [9] 27.6% | [10] 71.9%

Cc1ccc(-c2cc(-c3cccnc3)[nH]c(=O)c2C#N)cc1
inactive: [1] 103% | [2] 99.2% | [3] 103% | [4] 107% | [5] 107% | [6] 97.9% | [7] 94% | [8] 102% | [9] 101% | [10] 118%

Cc1cc(NCc2cc(Nc3ccnc4cc(Cl)ccc34)ccc2F)nc(N2CCSCC2)n1
active: [4] -41.6% | [5] 6.39% | [7] -23.6% | [10] -38.5%
inactive: [1] 26.9% | [2] 84.6% | [3] 43.2% | [6] 37.7% | [8] 39% | [9] 15.5%

COc1cccc(-c2nn(-c3ccccc3)cc2-c2ccnc(NCCNC(=O)c3ccccc3)c2)c1
inactive: [1] 61.4% | [2] 70.4% | [3] 109% | [4] 60.7% | [5] 63.7% | [6] 52.8% | [7] 56.7% | [8] 41.8% | [9] 54.4% | [10] 62.6%

CN(C)CCCn1c(=O)c2ccccc2c2ccccc21
inactive: [1] 76.8% | [2] 87.6% | [3] 98.5% | [4] 80.1% | [5] 66.5% | [6] 45.5% | [7] 53.1% | [8] 87.2% | [9] 68.4% | [10] 55%

COC(=O)[C@]12CC[C@@H](C)[C@H](C)[C@@H]1C1=CC[C@@H]3[C@@]4(C)C(C=O)=C[C@@](C)(COS(C)(=O)=O)[C@@H]4C(=O)C[C@@]3(C)[C@]1(C)CC2
inactive: [1] 35.3% | [2] 67.2% | [3] 89.2% | [4] 41.7% | [5] 42.4% | [6] 39.8% | [7] 22.2% | [8] 27.6% | [9] 40.7% | [10] 32.1%

O=c1c2cc(F)ccc2sc2c(NCCN3CCCCC3)nc3ccccc3c12
inactive: [1] 65.6% | [2] 77% | [3] 70.9% | [4] 64.4% | [5] 18.3% | [6] 34.2% | [7] 34.2% | [8] 59.1% | [9] 41% | [10] 48%

O=C(CCCCCCSc1nc(-c2ccccc2)cc(-c2ccc(Cl)cc2)n1)NO
active: [1] -17.7% | [2] 2.23% | [4] -9.16% | [5] 7.04% | [6] -7.58% | [7] -15.8% | [8] -23% | [9] 1.46%
inactive: [3] 21.3% | [10] 20.9%

c1ccc2cc3nc4cc5ccccc5cc4nc3cc2c1
inactive: [1] 88.8% | [2] 97.3% | [3] 109% | [4] 83.5% | [5] 99.8% | [6] 94.3% | [7] 99% | [8] 88.4% | [9] 108% | [10] 77.7%

CN(C)CCC=C1c2ccccc2C(C)(C)c2ccccc21
inactive: [1] 65.8% | [2] 122% | [3] 99.1% | [4] 64.5% | [5] 85.6% | [6] 36.7% | [7] 76.5% | [8] 88.9% | [9] 67.4% | [10] 68.7%

COc1cccc(-c2nn(-c3ccccc3)cc2-c2ccnc(NCCNC(=O)Nc3cccc(C(F)(F)F)c3)c2)c1
active: [4] 9.97% | [5] 7.98% | [6] 0.983% | [7] -17.9% | [8] 7.06% | [10] -13.3%
inactive: [1] 35.8% | [2] 61% | [3] 35.8% | [9] 22.7%

CCOC(=O)c1c(-c2ccc(Cl)cc2)c(C#N)c(=O)n(-c2ccccc2CC)c1N
inactive: [1] 76.9% | [2] 85.4% | [3] 78.7% | [4] 97.5% | [5] 82.3% | [6] 65.9% | [7] 92% | [8] 85% | [9] 93.4% | [10] 111%

CCCCC1CCCCN1C(=O)OCC (stereo not given)
inactive: [1] 102% | [2] 121% | [3] 101% | [4] 103% | [5] 107% | [6] 88.5% | [7] 94.1% | [8] 95.1% | [9] 93% | [10] 102%

O=C(O)c1ccc2c(c1)CCC2
inactive: [1] 108% | [2] 104% | [3] 106% | [4] 114% | [5] 115% | [6] 117% | [7] 104% | [8] 104% | [9] 105% | [10] 104%

COC(=O)c1c2c(c[n+]([O-])c1C)C(=O)C=CC2=O
inactive: [1] 60.4% | [2] 98.1% | [3] 110% | [4] 104% | [5] 98.4% | [6] 70.8% | [8] 100% | [9] 91.6% | [10] 33.5%
active: [7] -69.9%

Cn1ccc2c(c1=O)C(=O)c1nccc3c1c-2nc1ccccc13
inactive: [2] 83.1% | [3] 17.4% | [6] 62.8%
active: [1] -66.6% | [4] -86.6% | [5] -74.7% | [7] -68.5% | [8] -87.4% | [9] -95.5% | [10] -75.5%

COc1ccc(S(=O)(=O)NCCNc2nccc(-c3c(-c4cccc(F)c4)nc4sccn34)n2)cc1
inactive: [1] 56.3% | [2] 28.1% | [3] 63% | [4] 73.4% | [5] 29% | [6] 71.8% | [7] 48.1% | [8] 22.5% | [9] 43.1% | [10] 21.7%

COc1cc(C2CC(c3ccc(Nc4ccnc5cc(Cl)ccc45)cc3)=NN2C=O)cc(OC)c1OC (stereo not given)
inactive: [1] 89.2% | [2] 102% | [3] 107% | [4] 84.4% | [5] 57.2% | [7] 71.7% | [8] 72.4% | [9] 63.8% | [10] 95.6%
active: [6] -3.68%

C#CCOc1nc(C)cc(C)c1C#N
inactive: [1] 95.6% | [2] 97% | [3] 105% | [4] 92.2% | [5] 102% | [6] 71.4% | [7] 89.3% | [8] 97.7% | [9] 99.6% | [10] 111%

COc1cc(C(=O)c2cc(C)c3[nH]c4ccc(Cl)cc4c3c2C)cc(OC)c1OC
active: [5] 4.97%
inactive: [1] 13.8% | [2] 54.8% | [3] 33% | [4] 40% | [6] 38.6% | [7] 35.5% | [8] 19.6% | [9] 19.6% | [10] 11%

COc1cccc(C(=O)NCCCNc2cc(-c3cn(-c4ccccc4)nc3-c3cccc(OC)c3)ccn2)c1
inactive: [1] 45.4% | [2] 54.6% | [3] 99.6% | [4] 66% | [5] 48.8% | [6] 45.3% | [7] 46.1% | [8] 29.9% | [9] 36.6% | [10] 40%

CCOC(=O)c1c(/C=C/C(=O)O)nc2ccccc2c1/C=C/c1ccccc1
inactive: [1] 50.3% | [2] 53.8% | [3] 72.7% | [4] 63.3% | [5] 28.5% | [6] 60.1% | [7] 40.9% | [8] 70.7% | [9] 54.9% | [10] 84%

COc1cc(C2CC(=O)Nc3c2c(C)nn3-c2nc3ccccc3[nH]2)cc2c1OCC(=O)N2 (stereo not given)
inactive: [1] 74.6% | [2] 76.2% | [3] 94% | [4] 80.8% | [5] 67.1% | [6] 56.9% | [7] 71.4% | [8] 66.8% | [9] 58.5% | [10] 79.2%

Cc1ccccc1NC(=O)N/C(N)=N/c1nc(C)c(C)s1
inactive: [1] 42.7% | [2] 60% | [3] 46.2% | [4] 43.9% | [5] 10.5% | [6] 73.6% | [7] 16.3% | [8] 40.2% | [9] 51.4% | [10] 10.1%

S=C(c1ccc2c(c1)OCO2)N1CCN(c2ccccc2Cl)CC1
inactive: [1] 101% | [2] 87.9% | [3] 103% | [4] 102% | [5] 102% | [6] 67.3% | [7] 74.8% | [8] 98.2% | [9] 92.4% | [10] 97.1%
